Assay results reported in PubChem BioAssay (NCI).
Compounds without any hit were thinned out: in the full panel of roughly 83,000, 20% have a hit.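 Single-dose data. Exposure time 48 hours. Values below 10 considered active.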 Values without a mark were called inactive. Calls of active or inactive are those of the source.

Key:
Experiment in all cases: NCI-60 one-dose screen, 48 h (100 = growth as untreated, 0 = no growth, -100 = all killed)
Conditions in all cases: 10 µM unless noted
NCI-H23 lung = system: NCI-H23 lung
NCI-H226 lung = system: NCI-H226 lung
NCI-H322M lung = system: NCI-H322M lung
HOP-62 NSCLC = system: HOP-62 NSCLC
NCI-H460 lung = system: NCI-H460 lung
HOP-92 NSCLC = system: HOP-92 NSCLC
NCI-H522 lung = system: NCI-H522 lung
A549/ATCC NSCLC = system: A549/ATCC NSCLC
786-0 renal = system: 786-0 renal
COLO 205 colon = system: COLO 205 colon
DU-145 prostate = system: DU-145 prostate
K-562 leukemia = system: K-562 leukemia
MALME-3M melanoma = system: MALME-3M melanoma
MDA-MB-231 breast = system: MDA-MB-231 breast
RXF 393 renal = system: RXF 393 renal
SF-268 CNS = system: SF-268 CNS
SF-295 CNS = system: SF-295 CNS
SF-539 CNS = system: SF-539 CNS
UACC-257 melanoma = system: UACC-257 melanoma
M14 melanoma = system: M14 melanoma

Row | Structure (SMILES) | growth (NCI-H23 lung) | growth (NCI-H226 lung) | growth (NCI-H322M lung) | growth (HOP-62 NSCLC) | growth (NCI-H460 lung) | growth (HOP-92 NSCLC) | growth (NCI-H522 lung) | growth (A549/ATCC NSCLC) | growth (786-0 renal) | growth (COLO 205 colon) | growth (DU-145 prostate) | growth (K-562 leukemia) | growth (MALME-3M melanoma) | growth (MDA-MB-231 breast) | growth (RXF 393 renal) | growth (SF-268 CNS) | growth (SF-295 CNS) | growth (SF-539 CNS) | growth (UACC-257 melanoma) | growth (M14 melanoma)
1 | Nc1nc(-c2cc3c(cc2Cl)NC(=O)/C3=C/c2ccc(Cl)cc2)cs1 | 49.1% | 72.3% | 59.7% | 63% | 53.1% | 17.8% | 17.3% | 64.5% | 43.7% | 61.7% | 64.6% | 5.83% (active) | 56.2% | 2.9% (active) | 51.6% | 44.7% | 60.5% | 62.3% | 73.5% | 28.7%
2 | C=C1C(=O)O[C@H]2[C@H]1CC/C(COC(=O)CCCC(=O)OC/C1=C/CC[C@@]3(C)O[C@H]3[C@H]3OC(=O)C(=C)[C@@H]3CC1)=C\CC[C@@]1(C)O[C@@H]21 | 29.2% | -44.4% (active) | 90% | 79.6% | 64.5% | -43% (active) | -80.3% (active) | 73.5% | -34.1% (active) | -44.9% (active) | 20.8% | 7.38% (active) | -8.44% (active) | 2.73% (active) | -74.2% (active) | 44.2% | 78.3% | 0.465% (active) | -39.9% (active) | -33.1% (active)
3 | COc1ccc(/C=C/C(=O)/C=C(/C=C/c2ccc(OC)c(OC)c2OC)OB(F)F)c(OC)c1OC | 37.3% | 75.6% | 91.8% | 70.4% | 43.6% | 79.5% | 16.3% | 55.7% | 14.1% | 7.86% (active) | 42.9% | 9.46% (active) | 16.4% | 7.37% (active) | 6.5% (active) | 31.9% | 56.4% | 32.9% | 37% | 19.1%
4 | O=C(NCCNc1nccc(-c2c(-c3cccc(O)c3)nc3sccn23)n1)Nc1cc(C(F)(F)F)cc(C(F)(F)F)c1 | 90.9% | 101% | 87% | 118% | 51.8% | 74.4% | 69.5% | 57.7% | 82% | 45.1% | 97.1% | 72.7% | 60.5% | 41.4% | 41.4% | 69.4% | 66.7% | 96.5% | 57% | 21.4%
5 | Oc1ccccc1/C=N/c1ccccn1 | 220% | 107% | 132% | 112% | 112% | 76.9% | 92% | 104% | 158% | 85.7% | 129% | 109% | 115% | 106% | 107% | 110% | 121% | 100% | 91.4% | 100%
6 | Cc1ccc[n+](CC(=O)c2cccc3ccccc23)c1 | 102% | 96.2% | 97% | 100% | 111% | 97.1% | 101% | 111% | 93.8% | 101% | 115% | 102% | 97.3% | 130% | 105% | 103% | 97.1% | 93.2% | 112% | 98.3%
7 | CCCCNc1cc(C(=O)O)cc(S(N)(=O)=O)c1Oc1ccccc1 | 102% | 91% | 101% | 101% | 104% | 81% | 102% | 105% | 103% | 98.6% | 110% | 98.2% | 96.2% | 122% | 91.1% | 105% | 102% | 105% | 105% | 109%
8 | Cc1[nH]c2ccc(F)cc2c1CCNC(=O)C1CCN(C(=O)c2ccc(-c3ccccc3)cc2)CC1 | 45.5% | 57.3% | 87% | 64.4% | 51% | 70.6% | 41.6% | 39.1% | 63.3% | 36.7% | 68.8% | 17.3% | 63.6% | 62.7% | 54.5% | 60.4% | 37.6% | 66.8% | 58.1% | 40.8%
9 | C/C(=N/O)c1ccc(NC(=O)Cn2nc(-c3ccc(Cl)cc3)nc2N)cc1 | 92.7% | 82.9% | 92.4% | 88.8% | 100% | 99.2% | 68.7% | 79.3% | 109% | 101% | 104% | 99.3% | 102% | 82.7% | 100% | 89.2% | 107% | 97.3% | 73% | 107%
10 | Cc1cccc(NCS(=O)(=O)O)c1 | 99.5% | 97.1% | 106% | 92.4% | 105% | 99.4% | 90.9% | 75% | 103% | 103% | 112% | 107% | 102% | 111% | 109% | 109% | 106% | 95.7% | 83.2% | 106%
11 | O=C(O)c1ccc(-n2cc(/C=N/Nc3ccccc3F)c(-c3ccc(O)cc3)n2)cc1 | 92.3% | 95.3% | 79.1% | 91.7% | 101% | 95.6% | 48.3% | 86.8% | 84% | 95.9% | 97% | 13% | 92.7% | 85.2% | 92.6% | 78.6% | 80.5% | 85.9% | 103% | 73.5%
12 | Cc1ccccc1C[P+](c1ccccc1)(c1ccccc1)c1ccccc1 | 11.6% | 32.9% | 57.7% | 32.4% | 21% | -7.58% (active) | 0.342% (active) | 29.9% | 40.7% | 9.84% (active) | 32.4% | 22.4% | 5.05% (active) | 46.3% | 50.4% | 16.7% | 25.2% | 33.6% | -1.88% (active) | 29.2%
13 | O=[N+]([O-])c1cccc(C(c2ccccc2)c2ccccc2)c1 | 87.5% | 76.9% | 90.6% | 88.7% | 87.5% | 63.9% | 79.1% | 87.7% | 97.3% | 95.2% | 110% | 73.7% | 97% | 83.1% | 102% | 99.8% | 76.7% | 101% | 102% | 97%
14 | COCCNC(C(=O)c1ccccc1)c1ccccc1 (stereo not given) | 103% | 91% | 100% | 100% | 108% | 85.7% | 107% | 99.8% | 92.5% | 117% | 107% | 103% | 102% | 102% | 101% | 94.3% | 98% | 99.7% | 97.6% | 100%
15 | S=c1ssnc1-c1ccccn1 | 44.5% | 61.4% | 66.5% | 47.7% | 6.05% (active) | -4.36% (active) | -29.3% (active) | 57.7% | 18.1% | 43% | 41.6% | -35.5% (active) | 52% | 44.3% | -0.23% (active) | 24.9% | 40.4% | 14.5% | 93.3% | 24.5%
16 | COc1ccc(-c2c(C#N)cnc(N)c2-c2nc3cc(C)c(C)cc3[nH]2)cc1 | 44.9% | 99.3% | 38.2% | 57% | 36% | 68% | 45.6% | 27.2% | 25.8% | 68.7% | 37.4% | 51.6% | 45.9% | 53.4% | 56.6% | 57.1% | 27.3% | 92% | 70% | 51.2%
